# From publication PMC5913336, “True equilibrium measurement of transcription factor-DNA binding affinities using automated polarization microscopy”
# pKd: −log10 of the molar value.
# Target: T1, Slp1-FL (Drosophila melanogaster, UniProt P32030)
# T1 sequence: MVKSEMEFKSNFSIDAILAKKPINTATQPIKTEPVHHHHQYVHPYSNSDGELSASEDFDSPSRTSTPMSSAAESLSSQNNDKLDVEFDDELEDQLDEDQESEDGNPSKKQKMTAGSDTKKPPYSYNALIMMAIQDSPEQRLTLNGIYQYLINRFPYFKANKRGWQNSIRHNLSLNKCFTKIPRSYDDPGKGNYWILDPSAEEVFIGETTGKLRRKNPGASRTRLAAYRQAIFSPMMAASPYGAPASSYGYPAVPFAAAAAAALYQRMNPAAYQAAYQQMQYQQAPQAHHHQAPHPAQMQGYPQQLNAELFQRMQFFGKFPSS
# Test: FP; 33 mM phosphate pH 7.0, 90 mM NaCl, 0.01% Tween 20, 0.1 mM DTT, 0.5% agarose; room temperature
# Details: tags: N-GST (pGEX-6P-1, kept); dsDNA, one strand shown
row,Sequence,binding signal
1,ACGTGTTCACACTTA,37.4 Kd / Kd of best base at the position
2,ACGTGTTTACACTTC,1.33 Kd / Kd of best base at the position
3,ACGTGTTTACACGTA,2.9 Kd / Kd of best base at the position
4,GCGTGTTTACACTTA,1.21 Kd / Kd of best base at the position

# Target: T2, Gt (Drosophila melanogaster, UniProt P39572 369-448)
# T2 sequence: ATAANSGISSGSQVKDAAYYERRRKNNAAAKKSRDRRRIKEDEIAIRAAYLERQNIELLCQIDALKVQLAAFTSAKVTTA
# Test: as above
# Details: tags: N-GST (pGEX-6P-1, kept); chain copies: 2; dsDNA, one strand shown
Sequence,binding signal,pKd
ATTACGTCACC,5.02 Kd / Kd of best base at the position,
TTTACGTAACC,6.92 Kd / Kd of best base at the position,
ATTACGTAAAC,10.5 Kd / Kd of best base at the position,
CTTACGTAACC,2.33 Kd / Kd of best base at the position,
ATTACGTAAGC,3.37 Kd / Kd of best base at the position,
ACTACGTAACC,121 Kd / Kd of best base at the position,
ATTTCGTAACC,177 Kd / Kd of best base at the position,
ATTACGTAACA,2.19 Kd / Kd of best base at the position,
ATTACGTGACC,18.9 Kd / Kd of best base at the position,
ATTACCTAACC,45.8 Kd / Kd of best base at the position,
ATTACGTAACC,,~9.05
ATTACGGAACC,460 Kd / Kd of best base at the position,
ATTACGTAATC,1.58 Kd / Kd of best base at the position,
ATTACGTACCC,1620 Kd / Kd of best base at the position,
ATTCCGTAACC,1830 Kd / Kd of best base at the position,
ATTACGCAACC,4.03 Kd / Kd of best base at the position,
ATTACGTTACC,518 Kd / Kd of best base at the position,

Sequence,binding signal,pKd
ATTGCGTAACC,3.54 Kd / Kd of best base at the position,
ATTACGTATCC,549 Kd / Kd of best base at the position,
ATGACGTAACC,3.59 Kd / Kd of best base at the position,
ATTACTTAACC,567 Kd / Kd of best base at the position,
ATCACGTAACC,40.1 Kd / Kd of best base at the position,
ATTACGTAACT,4.28 Kd / Kd of best base at the position,
GTTACGTAACC,1.09 Kd / Kd of best base at the position,
ATTAGGTAACC,56.6 Kd / Kd of best base at the position,
ATTACATAACC,3.03 Kd / Kd of best base at the position,
ATTACGTAACG,3.4 Kd / Kd of best base at the position,
AATACGTAACC,113 Kd / Kd of best base at the position,
ATTACGTAGCC,1020 Kd / Kd of best base at the position,
ATAACGTAACC,174 Kd / Kd of best base at the position,
AGTACGTAACC,155 Kd / Kd of best base at the position,
ATTACGAAACC,316 Kd / Kd of best base at the position,
ATTATGTAACC,3.81 Kd / Kd of best base at the position,
ATTAAGTAACC,133 Kd / Kd of best base at the position,
